In PMC5700166:

Target: T1, GST-Aq-NF-kB (Amphimedon queenslandica, UniProt A9Y5G7 2-389)
T1 sequence: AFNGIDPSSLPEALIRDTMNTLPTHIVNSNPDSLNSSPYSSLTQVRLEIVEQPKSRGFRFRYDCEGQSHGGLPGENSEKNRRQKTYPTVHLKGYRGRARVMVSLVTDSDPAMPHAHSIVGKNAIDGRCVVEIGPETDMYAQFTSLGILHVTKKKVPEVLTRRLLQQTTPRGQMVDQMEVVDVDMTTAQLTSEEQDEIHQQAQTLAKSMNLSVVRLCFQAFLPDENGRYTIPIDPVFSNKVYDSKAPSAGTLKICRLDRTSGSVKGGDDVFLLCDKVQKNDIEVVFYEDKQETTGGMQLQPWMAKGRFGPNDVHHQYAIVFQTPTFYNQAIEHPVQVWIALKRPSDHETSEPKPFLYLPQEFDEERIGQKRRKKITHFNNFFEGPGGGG
Assay: protein-binding microarray (PBM); PBM: ~300 nM protein, 6 mM HEPES pH 7.8, 80 mM KCl, 0.5 mM EDTA, 0.5 mM EGTA, 6% glycerol, 35 ng/ul poly-dIdC, 1% milk, 1 h, room temperature; Ap Aiptasia and Nv Nematostella (sea anemones) / Co Capsaspora / Aq Amphimedon (sponge) / Dm Drosophila / Hu human; RHD is the Rel homology domain; high values mean tight binding
Conditions: dsDNA, one strand shown

| Sequence | binding signal [z-score] |
| --- | --- |
| CCGATTAACATCAAAATTACCCCTGATGTTAATCGGGTCTTGATTCGCTTGACGCTGCTG | 6.34 |
| CCGATTAACATCAGAAAATCCCCTGATGTTAATCGGGTCTTGATTCGCTTGACGCTGCTG | 8.95 |
| CCGATTAACATCAGAGAATCCCCTGATGTTAATCGGGTCTTGATTCGCTTGACGCTGCTG | 7.28 |
| CCGATTAACATCAGGGGGCAATATGATGTTAATCGGGTCTTGATTCGCTTGACGCTGCTG | 3.54 |
| CCGATTAACATCAAGGGGTTCCCTGATGTTAATCGGGTCTTGATTCGCTTGACGCTGCTG | 5.11 |
| CCGATTAACATCAGGAAGCCCCCTGATGTTAATCGGGTCTTGATTCGCTTGACGCTGCTG | 7.03 |
| CCGATTAACATCAGGGGGTTTCATGATGTTAATCGGGTCTTGATTCGCTTGACGCTGCTG | 6.59 |
| CCGATTAACATCAGGGGAAACCCTGATGTTAATCGGGTCTTGATTCGCTTGACGCTGCTG | 9.57 |
| CCGATTAACATCATAATCCCCCATGATGTTAATCGGGTCTTGATTCGCTTGACGCTGCTG | 5.96 |
| CCGATTAACATCAGGGGGGATAATGATGTTAATCGGGTCTTGATTCGCTTGACGCTGCTG | 4.72 |
| CCGATTAACATCAGGGGTTTCTATGATGTTAATCGGGTCTTGATTCGCTTGACGCTGCTG | 4.5 |
| CCGATTAACATCAATTTCCCCCCTGATGTTAATCGGGTCTTGATTCGCTTGACGCTGCTG | 6.64 |
| CCGATTAACATCAGATACTCCCCTGATGTTAATCGGGTCTTGATTCGCTTGACGCTGCTG | 4.46 |
| CCGATTAACATCAATTTCCCCCATGATGTTAATCGGGTCTTGATTCGCTTGACGCTGCTG | 6.34 |
| CCGATTAACATCAGGGAAAACCCTGATGTTAATCGGGTCTTGATTCGCTTGACGCTGCTG | 10.2 |
| CCGATTAACATCAAAATGTCCCCTGATGTTAATCGGGTCTTGATTCGCTTGACGCTGCTG | 5.89 |
| CCGATTAACATCACCGTTTCCCCTGATGTTAATCGGGTCTTGATTCGCTTGACGCTGCTG | 4.66 |
| CCGATTAACATCAGGGGAACAAATGATGTTAATCGGGTCTTGATTCGCTTGACGCTGCTG | 4.15 |
| CCGATTAACATCAAGGGGGTATCTGATGTTAATCGGGTCTTGATTCGCTTGACGCTGCTG | 4.34 |
| CCGATTAACATCAGAAATTCCCCTGATGTTAATCGGGTCTTGATTCGCTTGACGCTGCTG | 8.89 |

| Sequence | binding signal [z-score] |
| --- | --- |
| CCGATTAACATCAAGGGAATTTCTGATGTTAATCGGGTCTTGATTCGCTTGACGCTGCTG | 7.24 |
| CCGATTAACATCAGGGGAATACCTGATGTTAATCGGGTCTTGATTCGCTTGACGCTGCTG | 10.5 |
| CCGATTAACATCAAATTTCCCCCTGATGTTAATCGGGTCTTGATTCGCTTGACGCTGCTG | 7.79 |
| CCGATTAACATCAAAACTCCCCCTGATGTTAATCGGGTCTTGATTCGCTTGACGCTGCTG | 7.6 |
| CCGATTAACATCAGAATCCCCCCTGATGTTAATCGGGTCTTGATTCGCTTGACGCTGCTG | 7.37 |
| CCGATTAACATCAGGGGAGGTAATGATGTTAATCGGGTCTTGATTCGCTTGACGCTGCTG | 2.71 |
| CCGATTAACATCAGGGGGGTTTATGATGTTAATCGGGTCTTGATTCGCTTGACGCTGCTG | 6.15 |
| CCGATTAACATCAAAAATCCCACTGATGTTAATCGGGTCTTGATTCGCTTGACGCTGCTG | 3.87 |
| CCGATTAACATCAACGAATCCCCTGATGTTAATCGGGTCTTGATTCGCTTGACGCTGCTG | 3.82 |
| CCGATTAACATCAAGCAATCCCCTGATGTTAATCGGGTCTTGATTCGCTTGACGCTGCTG | 4.53 |
| CCGATTAACATCAAGGGTATTCCTGATGTTAATCGGGTCTTGATTCGCTTGACGCTGCTG | 5.86 |
| CCGATTAACATCAGGGGAAAAGATGATGTTAATCGGGTCTTGATTCGCTTGACGCTGCTG | 4.78 |
| CCGATTAACATCAGGGGAATGCATGATGTTAATCGGGTCTTGATTCGCTTGACGCTGCTG | 4.86 |
| CCGATTAACATCAGGGAAATCCATGATGTTAATCGGGTCTTGATTCGCTTGACGCTGCTG | 5.63 |
| CCGATTAACATCAGATTTACCCCTGATGTTAATCGGGTCTTGATTCGCTTGACGCTGCTG | 3.62 |
| CCGATTAACATCACCGTTCCCCCTGATGTTAATCGGGTCTTGATTCGCTTGACGCTGCTG | 4.51 |
| CCGATTAACATCAGAATTTCCCATGATGTTAATCGGGTCTTGATTCGCTTGACGCTGCTG | 5.17 |
| CCGATTAACATCAGGGGATTACCTGATGTTAATCGGGTCTTGATTCGCTTGACGCTGCTG | 9.77 |
| CCGATTAACATCAGGGGAAGATATGATGTTAATCGGGTCTTGATTCGCTTGACGCTGCTG | 6.09 |
